Screening results deposited in PubChem BioAssay by National Center for Advancing Translational Sciences (NCATS).
Shown is part of a subset that was picked to be rich in hits.
LmPK inh – inhibitors of Leishmania mexicana pyruvate kinase; hit rate 0.37% among 290,000; purified LmPK, Kinase-Glo ATP luminescence, 1 h; AID 1721; Potency, µM (titrated, usually from 57.5 µM), without a hit: top-dose activity change, negative = inhibition, usual class: inhibitors; Q27686; further: potency means the concentration at half of the fitted maximal effect; on the % scale 0 is the no-effect control and ±100 the full control effect
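qHTS format; LmPK 0.1 nM; substrates PEP 0.5 mM and ADP 0.1 mM. One-hour room-temperature incubation, then coupled luciferase luminescence; 0.5 nM enzyme wells mark activation.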
FBPA Giardia inh – blocks Giardia fructose-bisphosphate aldolase activity | purified Giardia FBPA | Potency, µM (top dose mostly 59.6 µM), for the others: at the top dose activity, negative = inhibition, most hits filed as inhibitors | hit rate 0.71% among 290,000; further: potency means the concentration at half of the fitted maximal effect; on the % scale 0 is the no-effect control and ±100 the full control effect; nearly all actives have a fitted effect of over 55% in size
Target sequence (A8B2U2 whole entry, looked up): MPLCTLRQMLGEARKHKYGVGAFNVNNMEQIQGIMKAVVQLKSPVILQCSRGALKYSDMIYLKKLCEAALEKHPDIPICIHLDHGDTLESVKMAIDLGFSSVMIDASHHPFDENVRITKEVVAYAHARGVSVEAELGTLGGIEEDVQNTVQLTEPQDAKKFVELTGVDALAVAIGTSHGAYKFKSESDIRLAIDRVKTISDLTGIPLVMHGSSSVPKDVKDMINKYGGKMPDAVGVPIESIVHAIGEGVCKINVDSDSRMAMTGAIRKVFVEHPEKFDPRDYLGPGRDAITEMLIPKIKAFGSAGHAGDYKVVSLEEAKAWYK
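40 nM FBPA preincubated 10 min at RT with compound (up to 57.5 uM final), then substrate plus GAPDH/TPI/NAD/arsenate coupling and diaphorase/resazurin added. Fluorescence read after 20 min at RT, 525/598 nm.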
TbPYK inhibitor – T. brucei pyruvate kinase inhibition; Q57TT1; TbPYK enzyme, Kinase-Glo Plus ATP luminescence, 45 min; Potency, µM (series often up to 76.8 µM), for inactives: at the highest dose activity, negative = inhibition, hits mostly inhibitors; hit rate 0.12% among 410,000; AID 624173; further: potency means the concentration at half of the fitted maximal effect; on the % scale 0 is the no-effect control and ±100 the full control effect; nearly all actives have a fitted effect of over 50% in size
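Assay buffer: 50 mM TEA pH 7.2, 100 mM KCl, 10 mM MgCl2, 0.05% BSA, 0.01% Tween-20. Pyruvate kinase from T. brucei plus substrate met compound, then ADP (130 uM final). Luminescence was read post 45 min RT.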
CHX counter – counter-screen hit for Shiga toxin inhibitors, cycloheximide; max response, %; cell reporter, cycloheximide protein synthesis inhibition counterscreen; AID 2314; hit rate 12% among 300,000; in the data active means max response mostly above about 13%, no sharp cut-off; inactive means mostly below about 14%; further: read at 38.3 µM for the half of the compounds with a filed dose; 0% is about no effect
RE007 growth inh – less growth of the S. pombe RE007 Vpr strain; S. pombe RE007 Vpr strain, BacTiter-Glo ATP luminescence, 24 h; Potency, µM (doses to about 92.2 µM), without a hit: at the top dose activity change, negative = less growth, most hits filed as inhibitors; hit rate 0.21% among 360,000; AID 651644; active means well fitted falling curve with a large enough effect; inconclusive means small, poorly fitted or top-dose-only effect; inactive means no such curve, though single readings can be large or run the other way; further: potency means the concentration at half of the fitted maximal effect; on the % scale 0 is the no-effect control and ±100 the full control effect; nearly all actives have a fitted effect of over 50% in size
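Fission yeast RE007 carrying one integrated HIV-1 vpr copy, seeded at OD 0.01 in PMG+AL medium with 23 nL pinned compound. Grown 24 h at 30 degrees; viability read by BacTiter-Glo luminescence after 5 min.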
Shiga toxin inh – blocks Shiga toxin action in Vero cells; hit rate 9.2% among 290,000; Vero cells, Shiga toxin protein synthesis inhibition reporter; inhibition, % at 38.7 µM; AID 2315; in the data active means inhibition mostly above about 28%, no sharp cut-off; inactive means mostly below about 43%; further: 0% is about no effect
* hit, by the source's call; ? = inconclusive; nt = not tested or not shown; + = active, no number; [ ] = remark or other dose. Unless noted, the call rests on the fitted dose curve; in most records, active means well fitted curve in the direction sought with a large enough effect; inconclusive means small, poorly fitted or top-dose-only effect, or another doubt; inactive means no such curve, though single readings can be large; an effect the other way counts as inactive or inconclusive.

SMILES | LmPK inh | FBPA Giardia inh | TbPYK inhibitor | CHX counter | RE007 growth inh | Shiga toxin inh
COC1=CC(=O)OC(c2ccccc2C(F)(F)F)C1 (configuration not stated) | nt | nt | nt | nt | 11.4% | nt
Cn1cc([N+](=O)[O-])c(C(=O)Nc2ccn(C34CC5CC(CC(C5)C3)C4)n2)n1 | -1.8% | 0.1% | -9.9% | 15.3* | 6.2% | 1.9
Cc1ccc(OCCCC(=O)Nc2ccccc2C(F)(F)F)cc1 | 2.2% | -4.1% | -5.4% | -1.2 | 0.0% | -7.0
Brc1ccc(/C=C/C=N/Nc2nc3ccccc3s2)cc1 | 3.8% | nt | 9.6% | 18.8 | -3.8% | 49.1*
COc1ccc(Br)cc1CN1CCN(C(=O)c2ccc(OC)c(OC)c2)CC1 | -0.3% | ? | -5.4% | 1.1 | 2.6% | -9.9
O=C(c1cc([N+](=O)[O-])cc([N+](=O)[O-])c1)N1CCCc2ccccc21 | 7.0% | -9.1% | 0.2% | -3.5 | -5.7% | -10.2
CC1(C)CC(=O)C2=C(C1)Nc1ccccc1NC2c1cc(Cl)ccc1O (configuration not stated) | 3.3% | -0.3% | -3.5% | 6.9 | -18.8% | 1.8
O=C(Nc1ccc(F)cc1F)c1ccc2ncsc2c1 | -2.5% | -2.4% | -3.5% | 62.9* | 1.0% | 97.2*
CN(C(=O)c1ccco1)c1nnc(-c2ccc(F)cc2)s1 | 8.0% | 5.2% | -1.1% | 50.9* | 1.2% | 84.7*
O=C(/C=C/c1ccc(Cl)c(Cl)c1)NCc1ccco1 | 0.4% | 0.6% | -0.7% | 10.9 | 0.2% | +
O=C(CSc1ccc2ccccc2c1)NCc1cccs1 | 3.0% | -2.6% | -0.1% | 32.4* | 1.3% | 14.9
Cc1ccc(NC(=O)Cc2ccc3c(c2)CCCC3)cc1C | 3.5% | 11.1% | -4.0% | 23.4* | -13.9% | -13.5
O=C(c1cccc(F)c1)N1CCN(Cc2ccc3c(c2)OCO3)CC1 | 7.0% | ? | 6.7% | 4.6 | 2.9% | nt
CCN(CC)CCOC(=O)c1ccc(NC(=O)/C=C/c2cccs2)cc1 | -2.6% | -20.2% | -4.1% | 74.8* | -22.5% | 117.9*
Nc1nnc(SCCOc2ccc(Br)cc2)s1 | 3.0% | -0.1% | 0.4% | 18.4* | 5.0% | 36.8
CCCN(C(=O)Nc1cn(CC(C)C)c(=O)c2ccccc12)c1ccc(F)cc1 | nt | nt | 2.7% | nt | nt | nt
Cc1ccc(S(=O)(=O)N2CCN(C(=O)COC(=O)/C=C/c3ccc(OC(F)F)cc3)CC2)cc1 | nt | nt | 9.4% | nt | 8.3% | nt
O=C(NCc1ccc(F)cc1)Nc1ccc(Cl)cc1 | -0.1% | -7.0% | -0.9% | 36.0* | -8.8% | 59.1
O=c1cc(Nc2ccc3c(c2)OCCO3)[nH]c(=O)n1C1CCCCC1 | 4.1% | -7.5% | -26.9% | 3.0 | 5.6% | 23.2*
COc1ccc(NC(=O)C=C(C)C)cc1Cl | 15.8µM* | -2.7% | -12.1% | 28.7* | -26.4% | 102.2*
C/C(Cn1cnc([N+](=O)[O-])n1)=N\NC(=O)c1ccccc1 | -5.8% | -16.0% | 1.2% | 30.1* | -4.3% | 57.1*
COc1ccc2c(c1)CCc1c(C(=O)Nc3ccc(C#N)cc3)noc1-2 | nt | nt | 1.6% | nt | nt | nt
Cc1nc2ccccc2n1Cc1ccccc1 | -3.1% | -9.5% | 5.6% | -0.8 | -0.8% | nt
CCOC(=O)c1cnc(-c2ccccc2)nc1C(F)(F)F | -1.2% | 3.7% | 2.8% | 51.9* | -7.9% | 73.7*
O=c1[nH]c(=S)n(CCC2=CCCCC2)c(O)c1C=NCc1cccnc1 | 2.8% | 4.7% | nt | -8.4 | nt | -18.6
SMILES | LmPK inh | FBPA Giardia inh | TbPYK inhibitor | CHX counter | RE007 growth inh | Shiga toxin inh
CCOC(=O)N/N=C/c1ccc(F)cc1 | -2.8% | -1.9% | -17.0% | 38.7* | -0.3% | 69.9*
COc1ccc(C(CCN(Cc2ccc(OC)c(OC)c2)C(C)=O)C(C)C)cc1 (configuration not stated) | 2.6% | 11.3% | 11.8% | -4.4 | 14.1% | 16.7
CCOC(=O)c1sc(NC(=S)NC(=O)CC(C)C)cc1C | 2.5% | -12.2% | -7.9% | 42.8* | 3.0% | 48.9*
COc1cc(C2Nc3ccccc3C(=O)N2c2ccccc2)c(Br)cc1OCC(=O)O (configuration not stated) | 3.1% | 4.6% | -2.4% | 12.2 | nt | 24.0*
C=CCNC(=O)c1ccc(-c2cccc([N+](=O)[O-])c2)o1 | -2.0% | -8.2% | -1.9% | 37.1* | -13.7% | 69.3*
O=C(/C=C/c1ccc([N+](=O)[O-])cc1)NC1CC2CCC1C2 (configuration not stated) | 1.6% | -18.5% | -26.7% | 43.2* | -1.5% | 48.8*
CC(C)(C)c1cc(NC(=O)Nc2ccc(Br)cc2Cl)no1 | 0.5% | -7.5% | -0.9% | 15.8* | -15.1% | 61.2*
O=C(/C=C/c1ccccc1[N+](=O)[O-])N1CCCCC1 | 1.9%[11.5 µM] | -11.0% | -13.7% | 20.2 | -5.0% | 65.6*
Cn1cc(C(=O)NCCc2ccc(Cl)cc2)c(=O)c2cc(S(=O)(=O)N3CCOCC3)ccc21 | nt | nt | -6.6% | nt | nt | nt
Cc1ccc2nc(NCc3ccco3)c(C=NCc3ccco3)c(=O)n2c1 | 3.4% | -8.7% | 0.1% | 11.8* | 1.3% | 22.2
Cc1ccc(NC(=O)c2ccc(Br)o2)cc1S(=O)(=O)N(C)C | -0.7% | 0.2% | -4.4% | 24.3* | -18.4% | 78.5*
Nc1ccc(C(=O)Nc2nc3ccccc3s2)cc1 | -29.1% | -3.0% | -0.8% | 40.8* | -27.3% | 41.7*
CCC(C)c1ccc(NC(=O)NCc2cccnc2)cc1 (configuration not stated) | -8.5% | -7.3% | 1.5% | 26.2* | 5.2% | 13.9
COc1cc(C=NNc2ccccc2)ccc1OC(=O)c1ccccc1 | nt | nt | -0.2% | nt | 34.7% | nt
Cc1ccc(CNC(=O)CNS(=O)(=O)c2cccs2)cc1 | nt | nt | -0.2% | nt | nt | nt
CC(C)(C)c1ccc(-c2csc(NNC3=NCCCCC3)n2)cc1 | 8.0% | ? | ? | 20.0* | 3.1% | 29.8
Cc1ccc(NC(=S)NCCc2ccccc2)c(C)c1 | 1.4% | 2.8% | 1.4% | 16.8* | -17.5% | 40.4
CC(C)(C)NC(=O)CSc1nnnn1C(C)(C)C | -5.8% | 4.2% | -1.8% | 24.6* | 6.7% | 31.6*
O=C(C1=C(O)C(=O)N(CCCn2ccnc2)C1c1cccc(Br)c1)c1ccco1 (configuration not stated) | -9.9% | nt | 1.6% | 11.4 | 2.6% | -14.4
C=CC[C@@H](CC(=O)N[C@@H](CO)Cc1ccccc1)C(=O)N[C@H](C)COC(=O)[C@@H](CC=C)Cc1ccc(F)cc1 | nt | nt | 0.3% | nt | 5.4% | nt
